We go through 14 molecules from PubChem BioAssay (NCI).

SMILES strings stand for the structures. This is part of a sample that, as a whole, favours compounds with a hit. Of some 83,000 tested, about 20% had one in any assay.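 In brief: 96-well plates, 48 h treatment, single concentration, percent growth endpoint.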 A number with no mark means an inactive call. The source made the active and inactive calls. The calls were made as follows: active = growth percent below 10; inactive = the rest.

For this experiment, the system named is NCI-H23 lung. Kind of experiment: NCI-60 one-dose screen, 48 h (100 = growth as untreated, 0 = no growth, -100 = all killed). As to conditions: 10 µM unless noted.
Consider `O=C1/C(=C/c2ccccc2)SC(=Nc2ccccc2)N1Nc1ccccc1`, for which the growth was 13.8%. To `COc1cnc2c(c1)C(=O)c1c-2n(CCCNC(C)C)c(=O)c2cc(Cl)ccc12` belongs -64.5% (active). For the molecule `CCSCC1CC(O)(c2ccccc2)C(c2ccccc2)C(c2ccc(F)cc2)O1` (centres undefined), the growth was -6.5% (active). To `CN1C(=O)C(C2=NNC(c3ccccc3C(=O)O)C2)C(=O)N(C)C1=O` (centres undefined) belongs 106%. To `NC(N)=NC1CCCCC1` belongs 101%; to `COc1ccc(C(=O)OC2C(OC3C(O)COC(O[C@H]4C[C@H]5[C@@H]6CC=C7C[C@@H](O)CC[C@]7(C)[C@H]6CC[C@]5(C)[C@H]4[C@H](C)C(=O)CCC(C)C)C3OC(C)=O)OCC(O)C2O)cc1` (some centres undefined), 2.95% (active); to `CC(C)(C)c1ccc(OC(=O)Nc2ccccc2)cc1`, 103%. On to `CN1C2CCC1/C(=C\c1ccc(F)cc1)C(=O)/C2=C/c1ccc(F)cc1`, for which the growth is 47.9%. To `CCCCOC(=O)c1cc(O)c(O)c(O)c1` belongs 88.2%; to `CCOC(=O)C1OC2(CCCC2)OC1C(=O)OCC` (centres undefined), 103%; to `O=C(Nc1cccc(-n2ccc3c(NC(=O)c4ccccc4)nccc32)c1)c1ccc(N2CCOCC2)c(C(F)(F)F)c1`, 28.1%. Next, `CCN(CC)CCCC(C)Nc1c(-c2ccccc2)cnc2cc(Cl)ccc12` (centres undefined): 73.2%; `O=C1C=CN2C(=O)CC=CC2[C@@H]1O` (some centres undefined): 103%; `CC(=O)O[C@@H]1CC2C(C)(C)CCCC2(C)C2=C1C(=O)C(C(C)C)=CC2=O` (some centres undefined): 8.94% (active).
